About 13,000 (27%) of roughly 48,000 compounds showed an effect of 50% or more. Some of the results follow.
Each compound was assayed on Wolbachia pipientis (assay: Anti-Wolbachia Cell-Based Screen). Conditions: 5 µM.
Assay type: functional
Design: scale not given: in the data most compounds retested in dose-response had high values

Row | SMILES | Percent Effect
1 | COCCN1CCc2nc(SCc3ccc(F)cc3)[nH]c(=O)c2C1 | 106%
2 | Cc1noc([C@]23COC[C@H]2CN(C(=O)CN(C)C)C3)n1.O=C(O)C(F)(F)F | 111.8%
3 | O[C@@]1(Cn2cnc(Cl)c2Cl)CCCN2CCCC[C@@H]21 | 101.1%
4 | CCN(CC1CCCO1)C(=O)CSCC(=O)Nc1ccc(C)cc1 (stereo not drawn) | 18.9%
5 | CN(C)CCNC(=O)CNC(=O)N1CCc2c([nH]c3ccc(Cl)cc23)C1 | 31.1%
6 | CN(C)S(=O)(=O)N1C[C@@H]2CC[C@H](C1)N(Cc1ccc3c(c1)OCCO3)C2 | 2.095%
7 | Cc1ccc2[nH]c(=O)c(CNCCCN3CCOCC3)cc2c1 | 96.42%
8 | CC(C)N(C)Cc1nnc2n1CCN(CC1CC1)CC2.O=C(O)C(F)(F)F.O=C(O)C(F)(F)F | 9.045%
9 | COc1cccc(CN(C)C(=O)CCC(=O)c2ccccc2)c1OC | -10.25%
10 | O=C1CCC2(CCN(Cc3cc(F)cc(F)c3)CC2)CN1CCO | -11.07%
11 | CCc1ccc(C(=O)N2CC[C@](C)(O)C(C)(C)C2)[nH]1 | -18.68%
12 | CCc1ccc(C(=O)O)cc1S(=O)(=O)Nc1ccc(F)c(C#N)c1 | 3.443%
13 | CCOc1ccc(CN2CCC3(CC2)CNC(=O)C3)cn1 | -1.206%
14 | COc1ccc(CNC(=O)N2CCCC(Nc3ccccc3)C2)cn1 (stereo not drawn) | -13.37%
15 | CS(=O)(=O)N1CC[C@H]2[C@H](C[C@@H](Cn3cncn3)N2CC2CC2)C1.O=C(O)C(F)(F)F | -10.6%
16 | O=C(NCCOCC(F)(F)F)c1ccc(-c2ccco2)[nH]c1=O | 3.056%
17 | CCS(=O)(=O)N1CCC(C(=O)NC(Cc2ccsc2)c2nccs2)CC1 (stereo not drawn) | 102.7%
18 | N#CCC(=O)NCc1nnc2n1CCN(Cc1ccsc1)C2 | -8.086%
19 | NC(=O)CN(CC1CCOC1)C1CC1 (stereo not drawn) | 12.45%
20 | CCN1CCn2c(C)cnc2C12CCN(C(=O)Cc1ccccc1)CC2.O=C(O)C(F)(F)F.O=C(O)C(F)(F)F | 97.89%
21 | CN1CCCC1CCNC(=O)Nc1ccccc1 (stereo not drawn) | 124.8%
22 | O=C1CC(N(C(=O)c2ccc3c(c2)CCC3)C2CC2)C(=O)N1 (stereo not drawn) | -12.36%
23 | Cc1nc(CN2CCO[C@H]3CN(C(=O)c4cccn4C)C[C@H]32)cs1 | 4.285%
24 | COc1ccc(CNC(=O)Nc2ccc(CN3CCOC3=O)cc2)cc1 | 12.97%
25 | CC(C)C(=O)N1CCN(C(=O)c2cscn2)[C@H]2CS(=O)(=O)C[C@H]21 | 2.64%
26 | Cc1oc(-c2ccco2)nc1CC(=O)N1CCC(CCO)C1 (stereo not drawn) | 7.972%
27 | O=C(CSc1ccc(F)cc1)NS(=O)(=O)c1ccc2c(c1)OCCO2 | -12.15%
28 | CC1CN(C(=O)c2cc(=O)[nH]c3ccc(F)cc23)CCO1 (stereo not drawn) | 4.129%

Reference: ChEMBL document CHEMBL3988442, “University of Dundee, Small-Polar-MMV Screening Library” (2021)
